Experimental findings from PubChem BioAssay AID1508622 (National Center for Advancing Translational Sciences (NCATS), 2021) are described below.

The source made the active and inactive calls. Entries that show only a call come without a potency. The call rests on the fitted dose curve; in most records, active means well fitted activation curve with a large enough effect; inconclusive means small, poorly fitted or top-dose-only effect; inactive means no such curve, though single readings can be large or run the other way.
Potency means the concentration at half of the fitted maximal effect.

This test can be described thus: Confirmatory qHTS for Identification of Small Molecule Activators of Huntingtin-Antisense Promoter Activity. As to conditions: HEK293 HTT-AS promoter firefly luciferase reporter, 24 h; series mostly up to 57.5 µM. The method in brief:
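Plated reporter HEK293 cells (24 h) received library compounds at up to 57.5 uM final or 50 uM PTC124, incubated 24 h at 37C; firefly luciferase luminescence was then recorded with Dual-Glo reagent.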
With `CCOc1ccccc1C(=O)Nc1ccc2nc3c(c(Nc4ccc(OC)c(OC)c4)c2c1)CCCC3`, the Potency entry was “inactive”.

In the case of `Cc1ccc(NC(=O)C2CCN(S(=O)(=O)c3ccc4[nH]c5c(c4c3)CCCCC5)CC2)cc1`, the Potency entry is “inactive”.

Regarding `Cc1cccc(C2C=C(c3ccc(F)cc3)Nc3nc4ccccc4n32)c1` (centres undefined), the Potency is 1.07 µM (active).

For the compound `O=C(O)c1cc(-n2c(/C=C\c3ccc(F)cc3)nc3ccccc3c2=O)ccc1Cl`, the Potency result is “inactive”.

`Cc1cccc(NC(=O)c2cnn(-c3ccccc3)c2-n2cccc2)c1C`: the Potency result was “inactive”.

As to `COc1ccc2nc(N3CCN(C(=O)CS(=O)(=O)c4ccc(C)cc4)CC3)sc2c1`, the Potency entry is “inactive”.

For `Cc1cc(NC(=O)Cn2c(=O)oc3cc(S(=O)(=O)N4CCCC4)ccc32)ccc1Br`, the Potency result was “inactive”.

With `Cc1ccccc1C(=O)Nc1sc2c(c1C(=O)O)CCC(C(C)(C)C)C2` (centres undefined), the Potency result is “inactive”.

Consider `CSc1ncc(Cl)c(C(=O)Nc2ccc(S(=O)(=O)N3CCC(C)CC3)cc2)n1`, for which the Potency entry was “inactive”.

Regarding `COc1cccc(CNC(=O)c2ccc(-c3nc(COc4ccccc4)c(C)o3)cc2)c1`, the Potency result was “inactive”.

Turning to `CC[C@@H]1C(=O)N(C)c2cnc(Nc3ccc(C(=O)NC4CCC(N5CCN(CC6CC6)CC5)CC4)cc3OC)nc2N1C(C)C` (some centres undefined), the Potency result was “inactive”.

For `CCN(C(=O)CSc1nc(-c2ccccc2)no1)c1cccc(C)c1`, the Potency entry was “inactive”.

Turning to `COc1ccc(-c2noc(CSc3nc4ccccc4[nH]3)n2)cc1OC`, the Potency result was “inactive”.

Regarding `O=C(Nc1nnc(S(=O)(=O)N2CCc3ccccc32)s1)c1cccc(Cl)c1`, the Potency result is “inactive”.

As to `Cc1ccccc1OCc1ccc(-c2nc(C#N)c(NCc3cccnc3)o2)o1`, the Potency entry is “inactive”.

On to `FC(F)(F)c1cccc(Nc2nc3nonc3nc2Nc2ccc(Cl)cc2)c1`, for which the Potency result was “inactive”.

Take `COc1ccc(NS(=O)(=O)c2ccc(N3CCCCS3(=O)=O)cc2)cc1Cl`: the Potency result is “inactive”.

Take `Cc1cc(C)cc(N2C(=O)CSC23C(=O)N(Cc2c(F)cccc2Cl)c2ccccc23)c1` (centres undefined): the Potency entry was “inactive”.

For `COc1ccc(S(=O)(=O)N(CCc2ccccc2)CC(=O)Nc2cc(C)cc(C)c2)cc1OC`, the Potency entry is “inactive”.

For `Cc1ccc(-c2cn3nc(N4CCCC(C(=O)Nc5ccc(F)cc5)C4)sc3n2)cc1` (centres undefined), the Potency result was “inactive”.

Consider `COc1ccc(S(=O)(=O)c2cc3cc(C(C)(C)C)cc(O)c3oc2=O)cc1`, for which the Potency entry is “inactive”.

Consider `COc1ccc(C(=O)NCC(c2cccnc2)N2CCN(c3ccc(F)cc3)CC2)cc1` (centres undefined), for which the Potency result is “inactive”.

Regarding `Cc1ccc(Cn2c(SCc3ccc(C(=O)NC4CCCC4)cc3)nc3ccncc32)cc1`, the Potency result was “inactive”.

With `Cc1cc(NC(=O)CCc2nc3cccnc3n2-c2ccccc2)ccc1Br`, the Potency entry was “inactive”.

Regarding `CCc1ccccc1-n1nnc(-c2nsc(NC(=O)c3ccc(C)c(C)c3)n2)c1C`, the Potency entry was “inactive”.

Regarding `CN(C)Cc1ccc(-c2nc3cccc4c3n2CCNC4=O)cc1`, the Potency is 30.1 µM (active).

For the compound `CC(C)c1ccc(CNC(=O)c2ccc(N3CCCC3)c(NC(=O)NCc3ccc(F)cc3)c2)cc1`, the Potency result is “inactive”.

As to `O=C(Nc1ccc(OC(F)(F)F)cc1)C(NS(=O)(=O)c1cccc2nsnc12)c1ccccc1` (centres undefined), the Potency result was “inactive”.

With `O=C(Nc1nc2cccc(-c3ccc(CN4CCS(=O)(=O)CC4)cc3)n2n1)C1CC1`, the Potency was 8.49 µM (active).

For the compound `O=C(c1ccc2c(c1)N(Cc1ccccc1)C(=O)c1ccccc1S2(=O)=O)N1CCCCCC1`, the Potency result is “inactive”.

On to `COc1ccc(-n2c(=O)[nH]c3cc(C(=O)NCCc4ccc(Cl)cc4)ccc3c2=O)cc1OC`, for which the Potency entry was “inactive”.

With `Cc1cc(C)cc(NC(=O)C2CCCN2S(=O)(=O)c2ccc3c(c2)CCCC(=O)N3)c1` (centres undefined), the Potency entry is “inactive”.

Turning to `Cc1cccc(N2CCN(C(=O)c3cccc(-n4c(C)nc5cccnc54)c3)CC2)c1C`, the Potency entry was “inactive”.

As for `COc1ccc(OC)c(CNS(=O)(=O)c2ccc3[nH]c4c(c3c2)CCCCC4)c1`, the Potency result is “inactive”.

Regarding `CC(C)c1ccc(CNC(=O)c2ccc(N3CCCC3)c(NC(=O)NCc3ccccc3)c2)cc1`, the Potency result is “inactive”.

With `O=c1cc(-c2ccccc2)oc2cc(O)cc(O)c12`, the Potency was 26.9 µM (active).

As to `O=C(C=Cc1ccc(CN(CCO)CCc2c[nH]c3ccccc23)cc1)NO`, the Potency was 2.13 µM (active).

In the case of `CSc1ccc(CCNc2ncnc3onc(C)c23)cc1`, the Potency entry was “inactive”.

Take `O=C(NCCc1csc(-c2ccc(F)cc2)n1)c1cccc(F)c1`: the Potency result is “inactive”.
